Results as given in ChEMBL document CHEMBL1961873, “Compounds: GSK PKIS; Assays: Nanosyn kinase panel” (2012).

Legend:
[1] = molecular target: T1, Inhibitor of nuclear factor kappa-B kinase subunit epsilon (Homo sapiens) (UniProt Q14164); settings: at 1 µM;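 note: reported values are averaged percent inhibition figures against human IKKε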
T1 sequence (whole entry): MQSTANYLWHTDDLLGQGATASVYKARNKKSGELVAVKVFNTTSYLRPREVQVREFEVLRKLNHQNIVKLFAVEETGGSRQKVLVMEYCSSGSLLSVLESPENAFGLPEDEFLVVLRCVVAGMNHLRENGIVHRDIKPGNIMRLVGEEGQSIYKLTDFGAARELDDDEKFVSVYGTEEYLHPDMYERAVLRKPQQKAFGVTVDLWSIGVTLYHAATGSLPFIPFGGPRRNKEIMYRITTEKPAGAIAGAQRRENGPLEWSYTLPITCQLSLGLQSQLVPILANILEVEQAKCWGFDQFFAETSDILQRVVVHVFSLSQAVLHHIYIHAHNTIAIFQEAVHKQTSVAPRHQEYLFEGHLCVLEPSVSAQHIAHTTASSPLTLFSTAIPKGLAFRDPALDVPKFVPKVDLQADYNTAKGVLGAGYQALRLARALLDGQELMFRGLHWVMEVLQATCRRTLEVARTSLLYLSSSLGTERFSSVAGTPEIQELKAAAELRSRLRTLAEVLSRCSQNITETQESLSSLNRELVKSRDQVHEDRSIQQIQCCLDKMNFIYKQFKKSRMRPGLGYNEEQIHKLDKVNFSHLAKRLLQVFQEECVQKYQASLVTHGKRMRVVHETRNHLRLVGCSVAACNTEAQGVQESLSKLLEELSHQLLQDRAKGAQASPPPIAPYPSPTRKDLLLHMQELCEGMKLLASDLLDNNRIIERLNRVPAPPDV

[2] = molecular target: T2, Serine/threonine-protein kinase Nek1 (Homo sapiens) (UniProt Q96PY6); settings: at 0.1 µM
T2 sequence (whole entry): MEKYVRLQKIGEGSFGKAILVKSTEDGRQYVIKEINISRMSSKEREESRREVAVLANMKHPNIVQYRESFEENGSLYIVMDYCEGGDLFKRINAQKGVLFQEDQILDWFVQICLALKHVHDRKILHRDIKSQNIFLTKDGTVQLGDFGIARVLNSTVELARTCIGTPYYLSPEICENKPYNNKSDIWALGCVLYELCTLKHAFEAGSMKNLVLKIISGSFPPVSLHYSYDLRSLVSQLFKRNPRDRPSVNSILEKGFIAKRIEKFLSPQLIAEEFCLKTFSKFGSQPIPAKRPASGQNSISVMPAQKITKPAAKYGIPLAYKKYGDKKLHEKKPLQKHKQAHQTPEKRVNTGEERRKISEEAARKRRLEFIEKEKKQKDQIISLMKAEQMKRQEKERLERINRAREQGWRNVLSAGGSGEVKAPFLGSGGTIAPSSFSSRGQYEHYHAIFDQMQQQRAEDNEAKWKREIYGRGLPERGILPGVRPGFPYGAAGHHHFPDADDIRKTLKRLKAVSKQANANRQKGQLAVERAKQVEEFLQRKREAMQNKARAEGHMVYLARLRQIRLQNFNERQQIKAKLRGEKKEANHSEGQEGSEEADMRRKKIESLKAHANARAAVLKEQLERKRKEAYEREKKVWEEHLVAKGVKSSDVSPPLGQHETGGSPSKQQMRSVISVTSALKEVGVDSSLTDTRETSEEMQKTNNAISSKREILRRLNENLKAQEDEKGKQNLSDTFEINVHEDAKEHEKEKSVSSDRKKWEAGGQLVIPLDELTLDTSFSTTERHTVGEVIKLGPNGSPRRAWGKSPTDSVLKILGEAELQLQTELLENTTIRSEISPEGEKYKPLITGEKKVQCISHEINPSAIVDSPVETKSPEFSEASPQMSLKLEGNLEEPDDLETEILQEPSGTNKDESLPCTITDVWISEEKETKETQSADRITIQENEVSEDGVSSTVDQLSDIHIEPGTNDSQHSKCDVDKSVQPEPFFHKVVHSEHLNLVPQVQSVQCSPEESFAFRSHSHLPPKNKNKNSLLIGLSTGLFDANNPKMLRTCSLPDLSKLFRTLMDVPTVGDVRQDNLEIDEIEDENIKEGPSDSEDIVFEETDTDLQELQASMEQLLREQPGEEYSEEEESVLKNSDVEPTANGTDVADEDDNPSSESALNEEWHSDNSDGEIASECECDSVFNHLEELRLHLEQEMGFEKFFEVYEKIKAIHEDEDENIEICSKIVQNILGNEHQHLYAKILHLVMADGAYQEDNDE

[3] = molecular target: T2, Serine/threonine-protein kinase Nek1 (Homo sapiens); settings: at 1 µM
[4] = molecular target: T3, Serine/threonine-protein kinase Nek2 (Homo sapiens) (UniProt P51955); settings: at 0.1 µM
T3 sequence (whole entry): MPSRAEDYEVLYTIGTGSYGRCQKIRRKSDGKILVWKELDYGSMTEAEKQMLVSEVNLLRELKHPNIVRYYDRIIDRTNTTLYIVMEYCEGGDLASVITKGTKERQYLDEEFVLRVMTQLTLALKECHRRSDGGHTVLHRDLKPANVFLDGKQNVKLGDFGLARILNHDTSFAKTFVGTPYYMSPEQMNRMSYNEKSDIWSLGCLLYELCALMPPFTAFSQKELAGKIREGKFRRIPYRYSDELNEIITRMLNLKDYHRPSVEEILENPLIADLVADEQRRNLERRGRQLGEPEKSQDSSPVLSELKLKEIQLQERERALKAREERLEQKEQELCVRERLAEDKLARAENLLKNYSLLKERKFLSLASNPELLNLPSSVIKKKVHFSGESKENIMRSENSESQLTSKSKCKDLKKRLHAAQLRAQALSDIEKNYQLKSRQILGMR

[5] = molecular target: T3, Serine/threonine-protein kinase Nek2 (Homo sapiens); settings: at 1 µM
[6] = molecular target: Serine/threonine-protein kinase Nek6 (Homo sapiens) (UniProt Q9HC98); settings: at 0.1 µM
[7] = molecular target: Serine/threonine-protein kinase Nek6 (Homo sapiens) (UniProt Q9HC98); settings: at 1 µM
[8] = molecular target: Serine/threonine-protein kinase Nek7 (Homo sapiens) (UniProt Q8TDX7); settings: at 0.1 µM
[9] = molecular target: Serine/threonine-protein kinase Nek7 (Homo sapiens) (UniProt Q8TDX7); settings: at 1 µM
[10] = molecular target: T4, Serine/threonine-protein kinase Nek9 (Homo sapiens) (UniProt Q8TD19); settings: at 0.1 µM
T4 sequence (whole entry): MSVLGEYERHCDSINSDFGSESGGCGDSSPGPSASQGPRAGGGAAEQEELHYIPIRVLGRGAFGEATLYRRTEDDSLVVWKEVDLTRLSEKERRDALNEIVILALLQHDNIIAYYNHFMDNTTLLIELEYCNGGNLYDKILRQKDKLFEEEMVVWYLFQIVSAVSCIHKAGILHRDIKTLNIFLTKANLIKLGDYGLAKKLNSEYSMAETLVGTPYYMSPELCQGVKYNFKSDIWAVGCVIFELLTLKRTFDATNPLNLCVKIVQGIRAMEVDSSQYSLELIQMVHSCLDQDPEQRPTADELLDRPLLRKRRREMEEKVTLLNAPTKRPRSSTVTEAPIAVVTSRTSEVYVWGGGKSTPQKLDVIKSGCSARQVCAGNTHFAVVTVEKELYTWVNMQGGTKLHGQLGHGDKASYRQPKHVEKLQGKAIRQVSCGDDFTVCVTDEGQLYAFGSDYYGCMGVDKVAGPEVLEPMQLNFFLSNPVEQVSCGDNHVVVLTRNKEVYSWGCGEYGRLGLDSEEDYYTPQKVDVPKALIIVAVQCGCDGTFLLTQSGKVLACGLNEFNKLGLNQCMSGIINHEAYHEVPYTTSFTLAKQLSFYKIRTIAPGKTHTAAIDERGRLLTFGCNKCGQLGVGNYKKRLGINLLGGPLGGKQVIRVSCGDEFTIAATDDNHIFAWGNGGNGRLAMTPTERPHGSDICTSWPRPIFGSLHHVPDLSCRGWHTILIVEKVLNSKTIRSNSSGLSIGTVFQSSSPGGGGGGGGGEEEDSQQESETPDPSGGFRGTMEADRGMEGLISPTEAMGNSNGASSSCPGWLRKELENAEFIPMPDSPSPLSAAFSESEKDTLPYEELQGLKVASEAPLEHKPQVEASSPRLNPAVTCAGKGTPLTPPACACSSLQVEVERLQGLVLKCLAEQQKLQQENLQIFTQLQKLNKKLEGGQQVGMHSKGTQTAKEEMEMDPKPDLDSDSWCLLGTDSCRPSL

[11] = molecular target: T4, Serine/threonine-protein kinase Nek9 (Homo sapiens); settings: at 1 µM
[12] = molecular target: Serine/threonine-protein kinase PLK1 (Homo sapiens) (UniProt P53350); settings: at 0.1 µM
[13] = molecular target: Serine/threonine-protein kinase PLK1 (Homo sapiens) (UniProt P53350); settings: at 1 µM
[14] = molecular target: T5, Dual specificity protein kinase TTK (Homo sapiens) (UniProt P33981); settings: at 0.1 µM
T5 sequence (whole entry): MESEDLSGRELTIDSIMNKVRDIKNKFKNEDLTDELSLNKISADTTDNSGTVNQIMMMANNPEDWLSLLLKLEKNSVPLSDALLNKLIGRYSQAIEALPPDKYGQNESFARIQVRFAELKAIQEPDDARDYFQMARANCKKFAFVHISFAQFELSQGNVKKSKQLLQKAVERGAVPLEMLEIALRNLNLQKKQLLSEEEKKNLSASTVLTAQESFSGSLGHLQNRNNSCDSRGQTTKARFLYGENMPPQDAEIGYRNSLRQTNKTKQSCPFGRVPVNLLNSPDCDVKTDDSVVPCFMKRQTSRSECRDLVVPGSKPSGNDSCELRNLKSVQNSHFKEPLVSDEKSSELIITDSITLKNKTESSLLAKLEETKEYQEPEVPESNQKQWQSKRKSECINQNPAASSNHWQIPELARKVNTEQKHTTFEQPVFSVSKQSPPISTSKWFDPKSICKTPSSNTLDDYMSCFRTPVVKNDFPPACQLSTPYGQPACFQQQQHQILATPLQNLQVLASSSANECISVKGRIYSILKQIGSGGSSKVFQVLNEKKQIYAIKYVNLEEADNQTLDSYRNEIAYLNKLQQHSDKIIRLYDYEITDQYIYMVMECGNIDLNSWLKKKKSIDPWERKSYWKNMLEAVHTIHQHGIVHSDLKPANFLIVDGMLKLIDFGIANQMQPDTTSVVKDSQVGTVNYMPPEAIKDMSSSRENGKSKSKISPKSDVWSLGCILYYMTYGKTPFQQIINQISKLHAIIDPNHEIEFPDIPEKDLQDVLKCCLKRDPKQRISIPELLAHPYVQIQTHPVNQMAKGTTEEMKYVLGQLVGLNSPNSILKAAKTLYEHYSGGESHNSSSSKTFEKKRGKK

[15] = system: T6, Receptor-type tyrosine-protein kinase FLT3 (Homo sapiens), P36888 [D835Y]; settings: at 1 µM
T6 sequence (whole entry): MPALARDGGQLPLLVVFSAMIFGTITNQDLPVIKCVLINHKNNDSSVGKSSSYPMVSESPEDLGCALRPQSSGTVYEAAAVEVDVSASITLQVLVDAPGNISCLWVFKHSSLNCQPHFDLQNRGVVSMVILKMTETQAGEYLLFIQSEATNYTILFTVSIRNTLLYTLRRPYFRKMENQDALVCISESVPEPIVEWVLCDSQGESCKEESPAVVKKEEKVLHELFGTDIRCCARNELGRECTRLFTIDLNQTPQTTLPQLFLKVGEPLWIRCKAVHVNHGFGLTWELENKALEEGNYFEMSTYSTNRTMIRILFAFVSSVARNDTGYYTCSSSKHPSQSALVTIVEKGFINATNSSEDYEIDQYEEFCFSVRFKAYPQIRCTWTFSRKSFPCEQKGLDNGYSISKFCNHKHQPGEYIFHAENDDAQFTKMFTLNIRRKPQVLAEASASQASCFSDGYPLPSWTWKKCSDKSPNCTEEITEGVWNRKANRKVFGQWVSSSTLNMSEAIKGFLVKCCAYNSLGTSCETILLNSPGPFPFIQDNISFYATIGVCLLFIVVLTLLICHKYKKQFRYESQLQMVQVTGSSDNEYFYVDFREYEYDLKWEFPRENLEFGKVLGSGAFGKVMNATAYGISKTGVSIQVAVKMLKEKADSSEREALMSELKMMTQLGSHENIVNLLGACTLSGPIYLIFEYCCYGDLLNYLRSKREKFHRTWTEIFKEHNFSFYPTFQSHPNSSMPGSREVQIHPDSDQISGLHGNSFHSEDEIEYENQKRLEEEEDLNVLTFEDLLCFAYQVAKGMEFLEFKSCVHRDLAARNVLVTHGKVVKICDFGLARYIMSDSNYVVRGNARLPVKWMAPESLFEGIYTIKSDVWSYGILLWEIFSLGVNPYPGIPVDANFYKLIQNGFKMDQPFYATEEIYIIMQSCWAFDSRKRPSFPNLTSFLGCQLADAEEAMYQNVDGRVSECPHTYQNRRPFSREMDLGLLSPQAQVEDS

[16] = molecular target: Vascular endothelial growth factor receptor 3 (Homo sapiens) (UniProt P35916); settings: at 0.1 µM
[17] = molecular target: Vascular endothelial growth factor receptor 3 (Homo sapiens) (UniProt P35916); settings: at 1 µM
[18] = molecular target: Macrophage colony-stimulating factor 1 receptor (Homo sapiens) (UniProt P07333); settings: at 0.1 µM
[19] = molecular target: Macrophage colony-stimulating factor 1 receptor (Homo sapiens) (UniProt P07333); settings: at 1 µM
[20] = molecular target: Tyrosine-protein kinase Fyn (Homo sapiens) (UniProt P06241); settings: at 0.1 µM
Tyrosine-protein kinase Fyn (Homo sapiens), sequence (P06241 2-537 limits assumed): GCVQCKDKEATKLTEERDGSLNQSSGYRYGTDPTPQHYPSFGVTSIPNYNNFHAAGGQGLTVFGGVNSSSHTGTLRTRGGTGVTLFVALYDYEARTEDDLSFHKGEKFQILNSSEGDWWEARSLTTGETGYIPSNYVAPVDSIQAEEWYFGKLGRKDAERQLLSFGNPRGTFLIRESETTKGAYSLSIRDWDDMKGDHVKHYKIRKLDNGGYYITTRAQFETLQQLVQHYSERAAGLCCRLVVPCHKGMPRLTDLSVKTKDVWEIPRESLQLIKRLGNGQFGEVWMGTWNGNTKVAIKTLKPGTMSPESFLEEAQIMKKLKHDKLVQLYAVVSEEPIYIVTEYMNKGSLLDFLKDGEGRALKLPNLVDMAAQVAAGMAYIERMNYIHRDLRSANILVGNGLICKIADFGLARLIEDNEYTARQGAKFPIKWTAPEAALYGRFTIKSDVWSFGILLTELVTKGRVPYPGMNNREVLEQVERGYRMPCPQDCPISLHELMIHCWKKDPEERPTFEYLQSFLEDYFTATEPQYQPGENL

Serine/threonine-protein kinase PLK1 (Homo sapiens), sequence (P53350 whole entry): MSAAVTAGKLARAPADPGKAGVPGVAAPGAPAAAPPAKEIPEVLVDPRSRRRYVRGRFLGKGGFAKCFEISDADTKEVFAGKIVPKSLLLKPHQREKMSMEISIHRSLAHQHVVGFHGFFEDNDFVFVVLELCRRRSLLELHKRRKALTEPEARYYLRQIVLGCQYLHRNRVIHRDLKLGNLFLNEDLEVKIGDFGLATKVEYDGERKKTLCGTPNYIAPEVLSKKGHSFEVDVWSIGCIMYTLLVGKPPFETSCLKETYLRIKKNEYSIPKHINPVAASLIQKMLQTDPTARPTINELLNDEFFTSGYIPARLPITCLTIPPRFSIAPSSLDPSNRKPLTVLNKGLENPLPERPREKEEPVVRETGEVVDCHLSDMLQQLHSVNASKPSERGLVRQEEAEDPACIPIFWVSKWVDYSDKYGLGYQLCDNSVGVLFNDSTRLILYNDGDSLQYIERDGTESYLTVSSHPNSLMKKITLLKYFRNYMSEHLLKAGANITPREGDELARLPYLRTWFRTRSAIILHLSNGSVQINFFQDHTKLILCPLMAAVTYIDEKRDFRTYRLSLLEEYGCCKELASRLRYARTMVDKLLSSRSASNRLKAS
Vascular endothelial growth factor receptor 3 (Homo sapiens), sequence (P35916 whole entry): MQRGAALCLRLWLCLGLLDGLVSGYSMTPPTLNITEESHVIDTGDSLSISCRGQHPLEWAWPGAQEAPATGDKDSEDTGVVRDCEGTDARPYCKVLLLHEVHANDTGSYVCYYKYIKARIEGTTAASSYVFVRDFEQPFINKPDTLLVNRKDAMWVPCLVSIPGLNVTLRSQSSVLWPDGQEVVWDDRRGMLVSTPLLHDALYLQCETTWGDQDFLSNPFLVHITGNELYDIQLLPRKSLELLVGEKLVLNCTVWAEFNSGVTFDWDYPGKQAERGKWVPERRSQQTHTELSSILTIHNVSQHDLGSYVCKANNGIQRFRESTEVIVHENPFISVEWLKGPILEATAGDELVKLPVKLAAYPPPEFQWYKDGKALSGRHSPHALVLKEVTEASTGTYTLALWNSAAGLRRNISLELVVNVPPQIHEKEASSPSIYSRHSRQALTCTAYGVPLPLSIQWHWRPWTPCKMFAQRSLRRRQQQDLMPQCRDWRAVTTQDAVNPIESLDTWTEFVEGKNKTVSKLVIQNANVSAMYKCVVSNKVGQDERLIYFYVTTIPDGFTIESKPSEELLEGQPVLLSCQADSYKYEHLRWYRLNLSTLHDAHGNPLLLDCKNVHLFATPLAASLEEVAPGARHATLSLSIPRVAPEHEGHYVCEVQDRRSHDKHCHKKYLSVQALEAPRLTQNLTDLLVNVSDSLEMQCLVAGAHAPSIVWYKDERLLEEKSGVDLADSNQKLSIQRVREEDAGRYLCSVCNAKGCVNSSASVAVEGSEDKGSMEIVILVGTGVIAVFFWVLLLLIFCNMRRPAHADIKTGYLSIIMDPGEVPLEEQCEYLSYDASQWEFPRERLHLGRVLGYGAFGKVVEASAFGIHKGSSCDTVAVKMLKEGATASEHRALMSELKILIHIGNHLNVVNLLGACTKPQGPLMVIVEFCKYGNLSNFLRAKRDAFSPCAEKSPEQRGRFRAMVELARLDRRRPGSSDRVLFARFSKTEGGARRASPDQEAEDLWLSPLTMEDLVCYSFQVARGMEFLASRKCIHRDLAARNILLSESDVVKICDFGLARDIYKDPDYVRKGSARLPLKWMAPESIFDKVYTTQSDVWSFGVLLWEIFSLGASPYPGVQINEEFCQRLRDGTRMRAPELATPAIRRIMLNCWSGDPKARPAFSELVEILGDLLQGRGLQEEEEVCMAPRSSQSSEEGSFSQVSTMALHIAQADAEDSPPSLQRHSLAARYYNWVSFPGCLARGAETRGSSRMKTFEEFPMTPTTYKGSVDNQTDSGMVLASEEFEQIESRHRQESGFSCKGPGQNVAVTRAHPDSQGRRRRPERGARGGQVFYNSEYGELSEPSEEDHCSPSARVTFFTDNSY
Serine/threonine-protein kinase Nek7 (Homo sapiens), sequence (Q8TDX7 whole entry, looked up): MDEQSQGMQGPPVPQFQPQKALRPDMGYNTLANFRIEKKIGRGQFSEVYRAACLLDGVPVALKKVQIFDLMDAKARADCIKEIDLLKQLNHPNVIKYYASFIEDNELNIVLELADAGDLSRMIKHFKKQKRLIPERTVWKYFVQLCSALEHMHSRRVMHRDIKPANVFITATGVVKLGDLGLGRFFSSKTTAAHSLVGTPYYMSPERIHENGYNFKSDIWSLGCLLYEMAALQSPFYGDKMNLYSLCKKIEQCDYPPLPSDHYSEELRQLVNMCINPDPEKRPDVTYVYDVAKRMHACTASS
Macrophage colony-stimulating factor 1 receptor (Homo sapiens), sequence (P07333 whole entry): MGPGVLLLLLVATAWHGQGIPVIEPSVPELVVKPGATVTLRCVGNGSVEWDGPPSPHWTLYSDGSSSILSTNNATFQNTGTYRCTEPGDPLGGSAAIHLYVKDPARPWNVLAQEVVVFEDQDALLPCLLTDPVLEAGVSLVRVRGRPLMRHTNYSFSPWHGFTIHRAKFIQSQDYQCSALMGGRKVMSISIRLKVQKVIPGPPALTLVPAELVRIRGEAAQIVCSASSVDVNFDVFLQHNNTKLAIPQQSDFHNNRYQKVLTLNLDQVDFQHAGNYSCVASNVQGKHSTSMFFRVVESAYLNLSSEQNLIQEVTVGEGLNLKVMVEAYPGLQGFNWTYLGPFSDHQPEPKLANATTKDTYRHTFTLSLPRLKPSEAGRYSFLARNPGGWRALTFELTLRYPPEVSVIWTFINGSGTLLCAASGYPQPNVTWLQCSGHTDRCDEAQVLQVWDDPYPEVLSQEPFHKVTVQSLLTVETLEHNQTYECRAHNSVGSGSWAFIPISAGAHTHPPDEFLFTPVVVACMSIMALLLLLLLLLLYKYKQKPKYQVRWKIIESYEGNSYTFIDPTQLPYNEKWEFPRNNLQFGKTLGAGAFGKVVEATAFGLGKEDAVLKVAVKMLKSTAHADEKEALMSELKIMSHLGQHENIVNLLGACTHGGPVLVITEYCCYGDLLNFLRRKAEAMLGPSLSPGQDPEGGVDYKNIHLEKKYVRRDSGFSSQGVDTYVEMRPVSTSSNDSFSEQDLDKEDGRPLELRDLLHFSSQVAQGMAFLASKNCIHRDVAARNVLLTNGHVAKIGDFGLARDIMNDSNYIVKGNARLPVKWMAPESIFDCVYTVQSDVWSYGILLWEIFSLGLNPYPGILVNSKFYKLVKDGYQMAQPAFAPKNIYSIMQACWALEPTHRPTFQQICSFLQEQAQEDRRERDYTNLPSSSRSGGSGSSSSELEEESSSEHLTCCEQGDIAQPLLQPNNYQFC
Serine/threonine-protein kinase Nek6 (Homo sapiens), sequence (Q9HC98 whole entry): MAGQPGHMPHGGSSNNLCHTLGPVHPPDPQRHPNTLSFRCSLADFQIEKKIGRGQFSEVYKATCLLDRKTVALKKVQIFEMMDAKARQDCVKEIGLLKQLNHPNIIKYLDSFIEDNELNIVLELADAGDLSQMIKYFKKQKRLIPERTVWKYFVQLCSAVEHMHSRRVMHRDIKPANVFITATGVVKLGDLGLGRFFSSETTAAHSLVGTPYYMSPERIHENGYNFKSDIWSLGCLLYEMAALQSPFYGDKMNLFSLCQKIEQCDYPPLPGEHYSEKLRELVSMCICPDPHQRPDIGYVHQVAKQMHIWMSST

**Q.** What does the source list for `COc1ccc(-c2cc3c(N)ncnc3o2)cc1`?
**A.** inhibition [1]: -1.16%; inhibition [2]: 0.22%; inhibition [3]: 3.78%; inhibition [4]: -1.56%; inhibition [5]: -1.7%; inhibition [6]: -0.18%; inhibition [7]: -1.06%; inhibition [8]: -2.18%; inhibition [9]: -0.87%; inhibition [10]: 4.69%; inhibition [11]: 2.28%; inhibition [12]: -1.11%; inhibition [13]: -1.15%; inhibition [14]: 0.22%; inhibition [15]: 1.63%; inhibition [16]: 0.51%; inhibition [17]: 4.44%; inhibition [18]: 2.06%; inhibition [19]: 17.9%; inhibition [20]: 0.82%
